The list shows a part of the results. No count for the full screen is at hand.
Target: furin, P09958
Assay: furin cleavage Z-score vs untreated control; higher = more cleavage, active = 3.5 or more, inactive = 1 or less, 8 variable residues between constant flanks
Method in brief: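 Furin-free reactions served as the baseline for the cleavage Z-score, which is the log read count lowess-adjusted and scaled by median absolute deviation. Counts came from released DNA, adapter-tagged by PCR and sequenced. Purified furin had cut 8-mer peptides fused to a cDNA oligonucleotide on magnetic beads during 7.5, 15 or 30 min at 1:10 enzyme:substrate.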
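Further: purified furin at 1:10 enzyme:substrate in 50 mM HEPES pH 7.5.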

furin, P09958, sequence (P09958 whole entry): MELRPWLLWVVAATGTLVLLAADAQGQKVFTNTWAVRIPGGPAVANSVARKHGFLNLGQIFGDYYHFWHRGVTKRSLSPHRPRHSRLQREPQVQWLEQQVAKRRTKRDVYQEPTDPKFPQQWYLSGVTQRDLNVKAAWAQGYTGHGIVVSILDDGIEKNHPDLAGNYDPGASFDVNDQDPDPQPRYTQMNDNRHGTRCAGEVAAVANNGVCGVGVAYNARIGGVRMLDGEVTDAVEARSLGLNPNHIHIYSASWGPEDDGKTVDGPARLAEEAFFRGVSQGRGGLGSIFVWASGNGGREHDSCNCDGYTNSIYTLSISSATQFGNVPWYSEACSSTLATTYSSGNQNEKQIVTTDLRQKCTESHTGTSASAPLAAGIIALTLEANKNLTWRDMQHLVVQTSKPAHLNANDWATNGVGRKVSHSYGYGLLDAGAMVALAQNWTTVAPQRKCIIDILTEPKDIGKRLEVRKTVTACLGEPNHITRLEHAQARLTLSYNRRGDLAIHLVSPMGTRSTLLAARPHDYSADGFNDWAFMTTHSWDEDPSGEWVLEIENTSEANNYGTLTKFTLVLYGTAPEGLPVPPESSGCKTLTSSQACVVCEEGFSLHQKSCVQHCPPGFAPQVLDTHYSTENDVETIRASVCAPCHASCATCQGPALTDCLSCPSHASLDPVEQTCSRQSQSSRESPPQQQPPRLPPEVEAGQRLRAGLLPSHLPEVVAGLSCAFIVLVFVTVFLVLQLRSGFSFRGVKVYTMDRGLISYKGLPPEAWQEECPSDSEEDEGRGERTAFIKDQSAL

| Sequence | furin cleavage Z-score (7.5 min) | furin cleavage Z-score (15 min) | furin cleavage Z-score (30 min) |
| --- | --- | --- | --- |
| CARVTRSLDVAGNASASA [FS-3127] | 5.89 (active) | 8.68 (active) | 7.6 (active) |
| CAVVCCSMSIAGNASASA [HC2084] | -0.331 (inactive) | -1.27 (inactive) | 0.12 (inactive) |
| CARRKKILDVAGNASASA [FS-3049] | 0.884 (inactive) | 0.207 (inactive) | -1.99 (inactive) |
| CARKWRSWKVAGNASASA [FS-2274] | 1.07 | 1.35 | 0.0619 (inactive) |
| CARERRWQDVAGNASASA [FS-1698] | -0.457 (inactive) | 0.122 (inactive) | 1.79 |
| CARQMRSASIAGNASASA [FS-2400] | 0.584 (inactive) | 2.25 | 4.94 (active) |
| CAEKMALYDVAGNASASA [HC1456] | 0.218 (inactive) | -0.51 (inactive) | 0.171 (inactive) |
| CARQMRSVDVAGNASASA [FS-3039] | 2.09 | 3.9 (active) | 5.69 (active) |
| CARQNRSRSIAGNASASA [FS-2362] | -0.846 (inactive) | 0.141 (inactive) | -0.0686 (inactive) |
| CAGGDIYHSVAGNASASA [HC1649] | -1.03 (inactive) | -0.366 (inactive) | -0.802 (inactive) |
| CASSPCSAHLAGNASASA [HC2497] | 0.244 (inactive) | 0.911 (inactive) | 0.262 (inactive) |
| CAAVLTSMLTAGNASASA [HC1245] | -1.15 (inactive) | 1.56 | 0.027 (inactive) |
| CARSNRQLGIAGNASASA [FS-2185] | 0.465 (inactive) | -0.691 (inactive) | 0.216 (inactive) |
| CANWQRARRFAGNASASA [FS-912] | 3.9 (active) | 4.91 (active) | 5.21 (active) |
| CAVSRRARRFAGNASASA [FS-1436] | 10.2 (active) | 11.6 (active) | 10.4 (active) |
| CANFHKARRFAGNASASA [FS-1143] | -0.34 (inactive) | -0.616 (inactive) | -0.0235 (inactive) |
| CAVSRRSRGIAGNASASA [FS-2857] | 1.63 | 3.08 | 4.54 (active) |
| CAAAAAAAAAAGNASASA [NE2] | 2.09 | 0.496 (inactive) | 2.15 |
| CAVSKRHVRIAGNASASA [FS-2114] | -0.647 (inactive) | 1.47 | 2.71 |
| CAAAARARRFAGNASASA [FS-1108] | 2.41 | 5.92 (active) | 6.24 (active) |
| CANWQKLETFAGNASASA [HC1037] | 0.812 (inactive) | -1.06 (inactive) | 0.807 (inactive) |
| CATAFVGAGLAGNASASA [HC1074] | -0.799 (inactive) | -0.776 (inactive) | -1.06 (inactive) |
| CAGVRLHRFAAGNASASA [HC1224] | -0.592 (inactive) | -0.925 (inactive) | -0.313 (inactive) |
| CAQKKVTFDRAGNASASA [HC1395] | -0.415 (inactive) | -0.119 (inactive) | -0.531 (inactive) |
| CAKYIMTCMSAGNASASA [HC982] | -1.5 (inactive) | -0.454 (inactive) | -2.07 (inactive) |
| CAGEVQIVSTAGNASASA [HC689] | -0.7 (inactive) | 0.651 (inactive) | -0.62 (inactive) |
| CAYPGHITGHAGNASASA [HC315] | 0.244 (inactive) | -0.868 (inactive) | 0.3 (inactive) |
